Test results taken from PubChem BioAssay (EPA / NIEHS).
Calls of active or inactive are those of the source. Rule for the calls: active = hit-call score of the fitted dose curve at least 0.9, where 1 is the maximum; inactive = score below 0.9.

Assay: ATG_TA_CIS: Attagene CIS-FACTORIAL HepG2 Assay for human TA Basal Promoter (AID 2282964)
Details: HepG2 Attagene CIS-factorial TA basal promoter reporter; actives raise or lower the signal
Procedure: ATG_CIS is a cell-based, multiplexed-readout assay that uses HepG2, a human liver cell line, with measurements taken at 24 hours after chemical dosing in a 24-well plate.ATG_TA_CIS is one of 52 assay component(s) measured or calculated from the ATG_CIS assay. It is designed to make measurements of mRNA induction, a form of inducible reporter, as detected with fluorescence intensity signals by Reverse transcription polymerase chain reaction (RT-PCR) and Capillary electrophoresis technology.Data from the assay component ATG_TA_CIS was analyzed into 1 assay endpoint. This assay endpoint, ATG_TA_CIS, was analyzed with bidirectional fitting relative to DMSO as the negative control and baseline of activity. Using a type of inducible reporter, measures of mRNA for gain or loss-of-signal activity can be used to understand the background control at the transcription factor-level as they relate to the gene . Furthermore, this assay endpoint can be referred to as a secondary readout, because this assay has produced multiple assay endpoints where this one serves a background control function. To generalize the intended target to other relatable targets, this assay endpoint is annotated to the background measurement intended target family, where the subfamily is internal marker.
Human liver HepG2 cells are transiently transfected with multiple reporter transcription units (MRTUs) in 6-well plates using FuGene 6 reagent (Roche; 3 ml FuGene/1 mg DNA). The MRTU constructs are regulated by a cis-regulating element (promoter). […] A major difference between the CIS and TRANS system is that in CIS activities of endogenous TFs are measured, whereas the TRANS assay evaluates changes in activities of exogenous, chimeric NR-Gal4 proteins. […] At the end of 24 hour incubation, total RNA was isolated using TriZol reagent (Invitrogen). The isolated RNA is then reverse-transcribed using oligo(dT) primer and Mo-MLV reverse transcriptase (Invitrogen) with DNAse I (Ambion) treatment for 30 min. The one-tenth of the produced cDNA was amplified by PCR using Taq DNA polymerase (Invitrogen) and two reporter sequence-specific primers. The PCR products were fluorescently labeled by primer extension with 6-arboxyfluorescein (6-FAM) 5'-labeled reporter sequence-specific primer (2 min at 95 C, 20 s at 68 C and 10 min at 72 C) and these products were digested with 5U of HpaI (New England Biolabs) for 2h at 37 C. The fragments were purified using Qiaquick PCR columns (Qiagen), analyzed on an ABI 3130xL genetic analyzer (Applied Biosystems) with peak positions identified by using a set of X-rhodamine (ROX)-labeled MapMarker1000 molecular weight standards (BioVentures). The raw capillary electrophoresis data was processed using Attagraph software (Attagene).

Row | Structure (SMILES) | outcome | AC50
1 | CCCCCCCC/C=C\CCCCCCCC(=O)N(C)CC(=O)O | inactive | –
2 | CCCCOC(=O)[C@H](C)O | inactive | –
3 | OCCCCC(F)(F)C(F)(F)C(F)(F)C(F)(F)F | inactive | –
4 | C=CCOC(=O)CC(C)C | inactive | –
5 | CN1CN(C)CN(C)C1 | inactive | –
6 | O=c1[nH]cccc1O | inactive | –
7 | CC(C)OC=O | inactive | –
8 | CC(C)C(=O)OCc1ccccc1 | inactive | –
9 | CCOC(=O)C1CC(=O)C(=C(O)C2CC2)C(=O)C1 (stereo not given) | inactive | –
10 | Nc1cccnc1N | inactive | –
11 | CC(C)(C)c1cc(Cc2cc(C(C)(C)C)c(O)c(C(C)(C)C)c2)cc(C(C)(C)C)c1O | inactive | –
12 | CCCCCCCCCCCCC[N+](C)(C)Cc1ccccc1 | inactive | –
13 | CC(C)OC(=O)COc1ccc(Cl)cc1Cl | inactive | –
14 | Nc1cc([N+](=O)[O-])cc(Cl)c1O | inactive | –
15 | O=C=NCc1cccc(CN=C=O)c1 | inactive | –
16 | CCN(CC)c1ccc(C=O)c(O)c1 | inactive | –
17 | CN(N=O)C(=O)N[C@@H]1[C@@H](O)[C@H](O)[C@@H](CO)O[C@@H]1O | inactive | –
18 | FC(F)(F)C(F)(F)C(F)(F)C(F)(F)C(F)(F)C(F)(F)C(F)(F)CCI | inactive | –
19 | CCOCN(C(=O)CS(=O)(=O)O)c1c(C)cccc1CC | inactive | –
20 | CN(C)C(C)(C)CO | inactive | –

Row | Structure (SMILES) | outcome | AC50
21 | COCCOCCC[Si](C)(O[Si](C)(C)C)O[Si](C)(C)C | inactive | –
22 | Cc1ccc2c(c1)OCC(=O)CO2 | inactive | –
23 | O=C1C=CC(=O)N1c1ccc(Cc2ccc(N3C(=O)C=CC3=O)cc2)cc1 | inactive | –
24 | CCCCCC/C=C/CCCCCCCC(=O)O | inactive | –
25 | CSc1ccc(Cl)cc1 | inactive | –
26 | O=C=Nc1cccc2c(N=C=O)cccc12 | inactive | –
27 | O=C(O)C(F)(F)C(F)(F)C(F)(F)C(F)(F)C(F)(F)C(F)(F)C(F)F | inactive | –
28 | O=C(c1ccccc1)c1ccc(Cl)cc1 | inactive | –
29 | COC(F)(C(F)F)C(F)(F)F (stereo not given) | inactive | –
30 | CCN(CC)c1ccc(C=O)cc1 | inactive | –
31 | CCOCOCC | inactive | –
32 | CCN(CC)c1ccc(N=Nc2ccccc2)cc1 | inactive | –
33 | c1ccc(C[P+](c2ccccc2)(c2ccccc2)c2ccccc2)cc1 | inactive | –
34 | CCCCCCCCn1sc(Cl)c(Cl)c1=O | – | 8.12 µM (active)
35 | CCCCC(CC)COC(=O)c1ccc(N(C)C)cc1 (stereo not given) | inactive | –
36 | CCCCCCCCCCCC(=O)Cl | inactive | –
37 | Cc1cc(O)c(C(C)(C)C)cc1C(C)(C)C | inactive | –
38 | CC(=O)C=O | inactive | –
39 | O=S(=O)(O)c1ccc(Cl)cc1 | inactive | –
40 | OCC1CCCO1 (stereo not given) | inactive | –
